Measurements published in publication PMC4336329 (PLoS ONE, 2015).
Among all 310,000 compounds or so, about 14,000 (4.5%) showed an effect of 50% or more. The effect is printed as a negative number. The entries come from a sample that favours strong results as a whole.

molecular target: human ether-à-go-go-related gene (hERG) potassium channel (human, UniProt Q12809); assay: primary screen, population patch clamp on CHO cells stably expressing hERG; higher = less effect of the substance
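Note: peak tail current of the secondary pulse compared with the same well before compound.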

Sequence of human ether-à-go-go-related gene (hERG) potassium channel (Q12809 whole entry, looked up): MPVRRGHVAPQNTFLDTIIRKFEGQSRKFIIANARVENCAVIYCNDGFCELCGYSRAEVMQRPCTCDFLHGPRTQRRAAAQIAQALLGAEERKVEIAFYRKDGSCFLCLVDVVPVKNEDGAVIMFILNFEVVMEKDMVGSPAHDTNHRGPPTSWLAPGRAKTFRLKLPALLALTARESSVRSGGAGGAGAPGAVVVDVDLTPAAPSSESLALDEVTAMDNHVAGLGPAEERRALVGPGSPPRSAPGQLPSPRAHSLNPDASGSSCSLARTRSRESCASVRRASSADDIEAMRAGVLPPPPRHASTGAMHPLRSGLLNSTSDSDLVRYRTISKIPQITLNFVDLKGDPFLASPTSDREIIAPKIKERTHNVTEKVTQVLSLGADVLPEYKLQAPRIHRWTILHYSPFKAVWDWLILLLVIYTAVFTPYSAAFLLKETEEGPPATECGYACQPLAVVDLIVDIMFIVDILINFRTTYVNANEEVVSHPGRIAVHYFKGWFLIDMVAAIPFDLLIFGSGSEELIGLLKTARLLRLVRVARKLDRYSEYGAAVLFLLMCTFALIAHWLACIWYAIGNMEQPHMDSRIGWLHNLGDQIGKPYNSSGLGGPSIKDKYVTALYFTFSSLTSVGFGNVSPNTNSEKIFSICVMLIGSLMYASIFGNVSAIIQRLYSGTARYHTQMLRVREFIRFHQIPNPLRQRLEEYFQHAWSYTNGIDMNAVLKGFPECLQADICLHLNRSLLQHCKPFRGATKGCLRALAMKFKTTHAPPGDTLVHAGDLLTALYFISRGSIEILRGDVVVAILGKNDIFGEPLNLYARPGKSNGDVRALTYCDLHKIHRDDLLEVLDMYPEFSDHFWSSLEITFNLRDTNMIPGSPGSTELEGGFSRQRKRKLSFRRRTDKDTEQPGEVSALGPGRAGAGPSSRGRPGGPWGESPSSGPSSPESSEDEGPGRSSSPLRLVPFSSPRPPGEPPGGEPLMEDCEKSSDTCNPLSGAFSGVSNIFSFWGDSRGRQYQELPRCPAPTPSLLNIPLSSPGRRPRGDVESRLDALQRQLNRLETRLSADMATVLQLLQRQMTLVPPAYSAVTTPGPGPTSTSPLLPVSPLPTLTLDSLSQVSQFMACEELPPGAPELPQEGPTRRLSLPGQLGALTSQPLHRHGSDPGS

Compound	hERG current change (%, negative = inhibition) at 10uM
O=[N+]([O-])c1ccc(C(O)CN2CCN(c3ccccc3)CC2)cc1 (stereo not shown)	-50.3%
CCCCC1=CC2=CC(=O)C(C)(OC(=O)CC)C(=O)C2=CN1CCCCO (stereo not shown)	0.395%
CC(=O)NC(CC(=O)Nc1nc(C)cs1)c1ccccc1 (stereo not shown)	14.1%
Cc1ccc(CNC(=O)C2CCC(=O)N(CCc3ccc(Cl)cc3)C2)s1 (stereo not shown)	-69.4%
O=C(CCCOc1ccc(Cl)cc1Cl)N1CCc2ccccc2C1	12%
CC(C)CCN1CCN(C/C=C/c2ccco2)CC1CCO (stereo not shown)	-57.1%
CCOC(C(=O)OCC(O)CN(CC)CC)(c1ccccc1)c1ccccc1.Cl (stereo not shown)	-5.25%
OCC1(Cc2ccccc2)CCCN(Cc2cnn(-c3ccccc3)c2)C1 (stereo not shown)	-59.4%
O=C(Cn1ncc2c(=O)oc3ccccc3c21)N1CCN(c2ccccn2)CC1	-41%
Cc1cc2c(ncn2C)c(NS(=O)(=O)c2ccc(Cl)cc2)c1C	-1.18%
COc1cc(NC(=O)CCCN2C(=O)NC(C)(C)C2=O)cc(OC)c1	12.2%
O=C(Nc1ccc([N+](=O)[O-])cn1)c1cc(-c2cccc(Cl)c2)nc2ccccc12	-8.44%
Cc1nc2ccccn2c1C(=O)NCc1cccnc1	-3.36%
Cc1ccc(N2CCN(C(=O)Nc3cccc([N+](=O)[O-])c3)CC2C)cc1 (stereo not shown)	-78.3%
O=C(O)CSc1ncccc1C(=O)O	-53.7%
Cc1c(C)n(C)c2ccc(C(=O)NCCCN3CCN(c4ccccc4F)CC3)cc12	-54.2%
COCCNC(=O)c1ccc2c(=O)n(Cc3ccco3)c(SCC(=O)NC3CCCCC3)nc2c1	-47.1%
CC(Sc1ccccc1)C(=O)NCC(c1ccco1)N1CCCCC1 (stereo not shown)	-9.36%
CCCCn1c(N)c(N(CC(C)C)C(=O)c2cc(C)oc2C)c(=O)[nH]c1=O	8.94%
COc1ccc(NC(=O)Cn2nnc(C(=O)Nc3ccc(F)c(Cl)c3)c2N)cc1	25.9%
Cc1ccccc1-c1nc(CN2CCCC(C(=O)NCc3cccnc3)C2)c(C)o1 (stereo not shown)	-64%
COc1ccc(Cl)cc1NC(=O)C1CCN(S(C)(=O)=O)CC1	3.72%
O=C(O)c1ccc2c(c1)OCCOCCOCCOCCOCCO2	-64%
O=c1c2[nH]c3ccc(Cl)cc3c2ncn1CCN1CCCCC1	-68%

Compound	hERG current change (%, negative = inhibition) at 10uM
COc1ccc(CC(O)CC2c3c(cc4c(c3OC)OCO4)CCN2C)cc1.Cl (stereo not shown)	-78.9%
COc1ccc(NC(=O)N2C3CCCC2CC(NC(=O)c2ccccc2)C3)cc1 (stereo not shown)	-15.9%
CCOC(=O)c1c(CSc2ccccc2)n(C)c2cc(Br)c(O)c(CN(C)C)c12	-68.5%
CCN(C(=O)CSc1n[nH]c(-c2cccs2)n1)C1CCS(=O)(=O)C1 (stereo not shown)	12.2%
COc1cccc(NC(=O)CN2CCc3ccccc3C2)c1	10.3%
CC(=O)Nc1ccc(NC(=O)CN(C)S(=O)(=O)c2ccc3nc(C)sc3c2)cc1	25.7%
CC1CCN(c2nc(-c3ccc(F)cc3)cc(C(F)(F)F)n2)CC1	15.6%
CC(=O)NC(Cc1ccccc1C)C(=O)NC1CCN(c2ncccc2[N+](=O)[O-])CC1 (stereo not shown)	-1.73%
O=C(O)CCCn1cc(NC(=O)c2ccco2)cn1	26.7%
COc1ccc(Cl)cc1N1Cc2ccccc2C1	-3.46%
CN(CC(=O)Nc1ccccc1Cl)C(=O)CSc1ncc(C(F)(F)F)cc1Cl	9.55%
CCOC(=O)c1c(CN(C)C)n(C)c2ccc(OC(C)=O)cc12.Cl	-41.3%
Cc1cccc2sc(N(CCCN(C)C)C(=O)COc3ccc(Cl)cc3)nc12.Cl	-60.5%
COc1cccc(NC(=O)C2CC2)c1	2.97%
O=C(/C=C/c1ccccc1)N/C(=C/c1ccccc1)C(=O)N1CCOCC1	-58.8%
Cc1c(Cl)cccc1NC(=O)Nc1ccccc1C(N)=O	19%
CCC(C)NC(=O)Cn1cc(S(=O)(=O)N2CCN(c3ccccc3F)CC2)c2ccccc2c1=O (stereo not shown)	-4.4%
CCCn1c(SCC(=O)c2[nH]c(C)c(C(C)=O)c2C)n[nH]c1=O	-1.57%
COCC(C)OC(=O)c1c(N)n(Cc2ccco2)c2nc3ccccc3nc12 (stereo not shown)	-55.7%
c1cncc(-c2nc(NCCCn3ccnc3)c3ccccc3n2)c1	-53.5%
CCOc1ccc2nc(NCCNC(=O)C(C)(C)C)c(C)cc2c1	-46.1%
COc1ccc(NC(=S)NC(C)C(c2ccccc2)N2CCOCC2)cc1 (stereo not shown)	7.52%
CCOC(=O)N1CCC(NC(=O)c2cc(C(=O)Nc3ccc(OCC)cc3)ccc2CO)CC1	9.27%
CCN(CC)C(=O)c1n[nH]c(=O)c2ccccc12	4%

Compound	hERG current change (%, negative = inhibition) at 10uM
Cc1ccc(-c2nnc(-c3ccccc3)c(N3CCOCC3)n2)cc1	-30%
COc1ccc(/C=N/NC(=O)c2ccccc2OCc2ccccc2)c(OC)c1	-53.8%
O=C(NCc1ccc2c(c1)OCO2)C1CC(c2ccc(Cl)c(Cl)c2)=NO1 (stereo not shown)	15%
O=C1CN=C(c2ccc(Br)cc2)c2c(sc3c2CCCC3)N1CCN1CCCCC1	-64.4%
O=C(Nc1ccc(Cl)c(S(=O)(=O)N2CCOCC2)c1)c1ccc2c(c1)OCCO2	12.6%
Cc1ccc2c(c1)nnn2C1CCN(C(=O)C2CCCCC2)CC1	-31.3%
CN1C(C(=O)N2CCc3ccccc3C2)=CC(c2ccc(F)cc2)=NS1(=O)=O	-3.37%
O=C(c1cccc(N2C(=O)C3CC=CCC3C2=O)c1)N1CCCCCC1 (stereo not shown)	-3.26%
O=C(CSc1ncn[nH]1)Nc1ccc(S(=O)(=O)N2CCCC2)cc1	14.5%
O=C(O)COCC(=O)N1CCc2c([nH]c3ccccc23)C1C(F)(F)F (stereo not shown)	2.14%
COc1ccc(C(=O)NNC(=O)CCn2nnc(-c3ccc(Cl)cc3)n2)cc1OC	19%
c1cncc(-c2nc(N3CCCCCC3)c3ccccc3n2)c1	-92.9%
CCOc1cc(C(=O)N2CCc3cc(OC)c(OC)cc3C2)ccc1OC(F)F	-35.7%
Cn1c(N2CCOCC2)c(C#N)c2ccccc21	-3.19%
O=C(N/N=C/c1ccncc1)c1cccc(NC(=O)c2ccccc2Cl)c1	-2.33%
C=C(C)C(C)(C#CCN1CCCC1)OC(C)=O (stereo not shown)	-6.48%
Fc1cccc(Cc2noc(CN3CCSCC3)n2)c1	29.1%
Cc1cc(NC(=O)NC(=O)c2ccccc2)no1	23.1%
O=C(COC(=O)CCC(=O)c1cccs1)NC1CCCCC1	1.55%
O=C(COc1ccc2c3c(c(=O)oc2c1)CCC3)Nc1ccc(CCO)cc1	21.2%
O=C(N/C(=C/c1ccccc1F)C(=O)N1CCCCC1)c1ccccc1	10.1%
CCOC(=O)c1cc2c(=O)n3cccc(C)c3nc2n(CC(C)C)c1=NC(=O)c1ccco1	-69.7%
COc1cc(C2NCC(c3ccc(Cl)cc3Cl)c3c2[nH]c2ccccc32)cc(OC)c1OC.Cl (stereo not shown)	7.58%
CCN(CC)S(=O)(=O)c1ccc(NC(=O)CNC2CCCCC2)cc1.O=C(O)C(=O)O	-7.08%

Compound	hERG current change (%, negative = inhibition) at 10uM
S=C(NCc1cccnc1)Nc1cccc(Cl)c1	-9.78%
CC(=O)N1CCc2cc(S(=O)(=O)CCC(=O)N3CCN(c4ccccc4)CC3)ccc21	7.15%
Cl.c1ccc(CN2CCN(c3nc(N4CCOCC4)c4ccccc4n3)CC2)cc1	-70.3%
CCOC(=O)C1CCN(Cc2cn(C)nc2-c2ccc(Oc3ccccc3)cc2)CC1	-44.9%
COCCN1CCN(Cc2nc(C3(c4ccc(C)cc4)CCCC3)no2)CC1	-9.3%
COc1ccc(-[n+]2c(-c3ccccc3)cc(-c3ccccc3)cc2-c2ccccc2)cc1.[O-][Cl+3]([O-])([O-])[O-]	-71.9%
Clc1ccc(-c2[nH]ncc2N=Nc2ccccc2)cc1	15.3%
Clc1ccc(SCc2nc3ccccc3[nH]2)cc1	-11.2%
O=C1c2ccccc2C(=O)N1CCCCSc1nnnn1-c1ccccc1	-51.7%
COc1cc2c(cc1OC)CN(c1ccc([N+](=O)[O-])c(C(F)(F)F)c1)CC2	-8.39%
Cc1cc(Cl)ccc1OCCCC(=O)NCc1ccncc1	-44.4%
COc1ccccc1CN1CCN(Cc2nc(-c3cccs3)no2)CC1	-42.8%
Cc1c(CC(=O)N2CCN(C(=O)C3COc4ccccc4O3)CC2)c(=O)oc2c(C)c(O)ccc12 (stereo not shown)	-20%
CC(=O)N/C(=C/c1ccc(Cl)cc1)C(=O)NCCc1c[nH]c2ccccc12	-20.8%
Cc1ccc(NC(=O)CN2C(=O)c3ccccc3C2=O)nc1	6.21%
COCCn1c(=N)c(S(=O)(=O)c2ccc(F)cc2)cc2c(=O)n3ccccc3nc21	-25.5%
O=C1c2ccccc2C(=O)N1n1cccc1	8.7%
Cc1ccc(S(=O)(=O)NCc2n[nH]c(=S)n2C)cc1	21%
CCC(=O)NC(NC(=S)Nc1ccccc1Br)C(Cl)(Cl)Cl (stereo not shown)	18.2%
CC(C)C(=O)NC(Nc1cccc2cccnc12)C(Cl)(Cl)Cl (stereo not shown)	-17.8%
Cc1ccc(C(=O)c2cc(C)sc2NC(=O)CN2CCN(C(=O)c3ccco3)CC2)cc1	-11.7%
CCN(CC)c1ccc(CNc2nc3ccccc3n2CC)cc1	-23.5%
